Assay [1] concerns the target Tyrosine-protein kinase receptor UFO (Homo sapiens) (UniProt P30530). The settings on record: at 1 µM.
In assay [2] the target is Tyrosine-protein kinase Blk (Homo sapiens) (UniProt P51451). The settings on record: at 0.1 µM.
For assay [3] the target is unchanged. The settings on record: at 1 µM.
For assay [4], the target named is T1, Cytoplasmic tyrosine-protein kinase BMX (Homo sapiens) (UniProt P51813).
T1 sequence (whole entry): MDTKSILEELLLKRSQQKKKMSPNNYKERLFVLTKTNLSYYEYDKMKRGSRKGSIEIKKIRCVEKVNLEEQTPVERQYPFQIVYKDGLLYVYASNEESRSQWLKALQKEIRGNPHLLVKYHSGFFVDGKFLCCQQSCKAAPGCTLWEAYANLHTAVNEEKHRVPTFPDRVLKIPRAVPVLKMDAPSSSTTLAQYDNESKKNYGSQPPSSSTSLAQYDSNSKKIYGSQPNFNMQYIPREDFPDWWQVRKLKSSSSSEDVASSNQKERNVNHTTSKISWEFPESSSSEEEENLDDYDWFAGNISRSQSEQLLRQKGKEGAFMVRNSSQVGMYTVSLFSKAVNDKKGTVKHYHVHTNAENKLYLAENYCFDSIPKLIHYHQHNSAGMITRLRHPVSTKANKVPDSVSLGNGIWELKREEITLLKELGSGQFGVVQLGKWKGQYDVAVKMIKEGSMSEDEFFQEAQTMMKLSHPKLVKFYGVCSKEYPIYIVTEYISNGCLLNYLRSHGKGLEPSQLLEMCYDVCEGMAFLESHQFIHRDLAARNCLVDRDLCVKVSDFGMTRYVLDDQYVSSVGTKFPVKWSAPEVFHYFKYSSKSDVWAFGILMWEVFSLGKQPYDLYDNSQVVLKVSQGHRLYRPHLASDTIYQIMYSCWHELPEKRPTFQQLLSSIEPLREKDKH
The settings on record: at 0.1 µM.

Assay [5] has as its target T1, Cytoplasmic tyrosine-protein kinase BMX (Homo sapiens). The settings on record: at 1 µM.
The target in assay [6] is Protein-tyrosine kinase 6 (Homo sapiens) (UniProt Q13882). The settings on record: at 0.1 µM.
Chain of Protein-tyrosine kinase 6 (Homo sapiens) (Q13882 whole entry, looked up): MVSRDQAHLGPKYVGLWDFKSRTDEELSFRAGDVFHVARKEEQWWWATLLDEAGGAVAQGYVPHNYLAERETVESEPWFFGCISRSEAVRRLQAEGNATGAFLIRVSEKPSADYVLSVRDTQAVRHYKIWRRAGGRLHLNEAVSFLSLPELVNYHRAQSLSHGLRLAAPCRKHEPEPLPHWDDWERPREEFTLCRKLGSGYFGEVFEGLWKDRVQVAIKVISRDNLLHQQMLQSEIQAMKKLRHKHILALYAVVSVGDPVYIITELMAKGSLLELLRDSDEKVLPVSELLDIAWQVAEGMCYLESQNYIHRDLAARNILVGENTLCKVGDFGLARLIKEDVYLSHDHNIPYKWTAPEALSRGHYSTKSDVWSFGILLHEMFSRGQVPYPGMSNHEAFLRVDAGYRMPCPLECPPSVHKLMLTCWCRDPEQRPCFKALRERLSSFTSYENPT
The target is the same in assay [7]. To be noted: at 1 µM.
In assay [8] the target is Tyrosine-protein kinase BTK (Homo sapiens) (UniProt Q06187). To be noted: at 0.1 µM.
Chain of Tyrosine-protein kinase BTK (Homo sapiens) (Q06187 whole entry): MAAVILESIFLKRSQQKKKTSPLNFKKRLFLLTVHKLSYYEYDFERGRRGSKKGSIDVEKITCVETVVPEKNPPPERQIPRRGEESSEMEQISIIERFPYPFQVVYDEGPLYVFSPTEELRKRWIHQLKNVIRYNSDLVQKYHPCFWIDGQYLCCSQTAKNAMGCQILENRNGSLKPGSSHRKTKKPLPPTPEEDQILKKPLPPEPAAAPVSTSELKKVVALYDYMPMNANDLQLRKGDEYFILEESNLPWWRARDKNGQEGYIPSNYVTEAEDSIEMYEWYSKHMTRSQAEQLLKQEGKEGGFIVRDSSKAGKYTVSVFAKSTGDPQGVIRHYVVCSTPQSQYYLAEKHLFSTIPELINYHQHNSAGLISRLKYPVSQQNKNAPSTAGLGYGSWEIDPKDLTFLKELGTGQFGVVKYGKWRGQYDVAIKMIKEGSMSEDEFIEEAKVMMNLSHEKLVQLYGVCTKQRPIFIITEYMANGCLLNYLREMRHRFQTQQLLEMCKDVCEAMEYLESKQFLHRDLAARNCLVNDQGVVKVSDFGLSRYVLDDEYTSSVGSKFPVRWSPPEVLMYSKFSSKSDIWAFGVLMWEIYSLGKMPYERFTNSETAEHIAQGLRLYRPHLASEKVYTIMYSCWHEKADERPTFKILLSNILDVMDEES
The target is the same in assay [9]. To be noted: at 1 µM.
The target in assay [10] is Tyrosine-protein kinase CSK (Homo sapiens) (UniProt P41240). The settings on record: at 0.1 µM.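 Note: value given is the averaged percent inhibition of CSK kinase activity, from the GSK PKIS kinase inhibitor set screening panel.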
Chain of Tyrosine-protein kinase CSK (Homo sapiens) (P41240 2-450 limits assumed): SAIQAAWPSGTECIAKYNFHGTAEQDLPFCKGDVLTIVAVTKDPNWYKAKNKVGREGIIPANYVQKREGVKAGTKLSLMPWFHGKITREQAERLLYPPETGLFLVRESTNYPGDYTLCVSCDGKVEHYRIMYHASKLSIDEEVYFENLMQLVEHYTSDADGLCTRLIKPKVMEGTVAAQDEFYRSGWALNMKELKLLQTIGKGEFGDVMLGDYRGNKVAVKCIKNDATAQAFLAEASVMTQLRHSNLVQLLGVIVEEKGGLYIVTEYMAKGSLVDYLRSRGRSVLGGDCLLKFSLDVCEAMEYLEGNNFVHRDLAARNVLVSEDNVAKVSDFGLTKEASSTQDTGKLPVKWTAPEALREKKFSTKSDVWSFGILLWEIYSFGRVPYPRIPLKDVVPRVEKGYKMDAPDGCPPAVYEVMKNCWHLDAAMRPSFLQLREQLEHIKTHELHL

In general, inhibition refers to the drop in the measured response relative to a control, in per cent.

Chain of Tyrosine-protein kinase receptor UFO (Homo sapiens) (P30530 whole entry): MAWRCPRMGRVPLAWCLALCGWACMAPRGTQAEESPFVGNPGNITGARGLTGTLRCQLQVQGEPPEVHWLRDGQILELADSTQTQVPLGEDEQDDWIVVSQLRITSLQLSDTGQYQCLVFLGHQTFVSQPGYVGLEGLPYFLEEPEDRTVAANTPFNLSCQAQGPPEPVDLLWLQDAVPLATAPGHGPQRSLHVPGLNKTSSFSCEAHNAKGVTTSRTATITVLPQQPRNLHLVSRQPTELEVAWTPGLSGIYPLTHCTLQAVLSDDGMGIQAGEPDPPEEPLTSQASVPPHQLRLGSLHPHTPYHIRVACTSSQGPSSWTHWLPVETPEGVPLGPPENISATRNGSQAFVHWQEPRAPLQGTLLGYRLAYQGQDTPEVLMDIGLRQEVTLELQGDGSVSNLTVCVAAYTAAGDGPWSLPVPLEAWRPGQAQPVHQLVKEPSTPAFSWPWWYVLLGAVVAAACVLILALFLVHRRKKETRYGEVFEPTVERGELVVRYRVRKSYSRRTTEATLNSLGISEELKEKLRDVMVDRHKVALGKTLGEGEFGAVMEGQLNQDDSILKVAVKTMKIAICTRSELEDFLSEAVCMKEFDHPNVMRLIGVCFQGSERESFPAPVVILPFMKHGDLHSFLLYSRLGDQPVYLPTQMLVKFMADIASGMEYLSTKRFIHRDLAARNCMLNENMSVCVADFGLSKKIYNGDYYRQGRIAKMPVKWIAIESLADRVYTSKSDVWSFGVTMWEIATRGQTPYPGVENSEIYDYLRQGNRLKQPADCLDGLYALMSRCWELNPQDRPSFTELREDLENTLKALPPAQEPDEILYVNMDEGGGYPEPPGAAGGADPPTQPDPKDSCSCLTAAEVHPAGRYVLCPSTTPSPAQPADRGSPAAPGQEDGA
Chain of Tyrosine-protein kinase Blk (Homo sapiens) (P51451 2-505 limits assumed): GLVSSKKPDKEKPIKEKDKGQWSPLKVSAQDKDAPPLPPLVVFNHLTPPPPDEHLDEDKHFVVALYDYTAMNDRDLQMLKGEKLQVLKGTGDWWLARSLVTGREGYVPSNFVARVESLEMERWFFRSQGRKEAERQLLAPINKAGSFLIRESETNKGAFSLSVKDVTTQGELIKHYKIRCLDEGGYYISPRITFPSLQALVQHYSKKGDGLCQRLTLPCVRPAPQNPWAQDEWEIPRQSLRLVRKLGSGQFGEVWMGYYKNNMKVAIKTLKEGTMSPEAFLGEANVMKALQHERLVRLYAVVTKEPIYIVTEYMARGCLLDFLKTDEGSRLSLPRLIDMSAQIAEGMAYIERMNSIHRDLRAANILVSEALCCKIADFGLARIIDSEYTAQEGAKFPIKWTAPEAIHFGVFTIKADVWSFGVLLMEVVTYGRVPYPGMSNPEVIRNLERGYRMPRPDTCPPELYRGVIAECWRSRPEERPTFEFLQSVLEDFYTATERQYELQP

In the case of `O=C1Nc2ccccc2/C1=C1\CCc2cc(O)ccc21`, the inhibition stood at 1.9% in [1]; 4.37% in assay [2]; 22% in [3]; 0.61% in assay [4]; 7.52% in assay [5]; 5% in assay [6]. Moreover, the inhibition in assay [7] was 4.05%; in assay [8], -0.87%; in assay [9], 0.47%; in assay [10] it was 5.49%.

As for `CCOc1ccc2c(-c3ccnc(Nc4cc(OC)cc(C(F)(F)F)c4)n3)cnn2n1`, the inhibition in assay [1] is -1.43%; in assay [2], 0.5%; in [3], 4.83%; in assay [4] it was -3.75%; in [5], 2.82%; in assay [6], 1.51%. The inhibition in assay [7] is 2.17%; in assay [8], -0.58%; in assay [9], -0.1%; in [10], -0.12%.

As to `O=C(O[C@H]1CN[C@H](C#Cc2cc3ncnc(Nc4ccc(OCc5cccc(F)c5)c(Cl)c4)c3s2)C1)N1CCOCC1`, the inhibition in assay [1] is -9.27%; in assay [2], 3.99%; in assay [3], 1.91%; in [4] it was -1.21%; in assay [5] it was 3.25%; in [6], 5.25%. The inhibition is 9.3% in assay [7], 0.42% in [8], -0.33% in assay [9] and 7.67% in [10].

With `Fc1ccc(Nc2nccc(-c3c(-c4ccc(C(F)(F)F)cc4)nn4ncccc34)n2)cc1F`, the inhibition in [1] was -7.82%; in [2], 2.43%; in [3], 2.03%; in assay [4], 0.77%; in assay [5] it was 5.09%; in assay [6], 3.39%. Moreover, the inhibition amounted to 0.92% in assay [7], 1.62% in [8], 0.94% in assay [9] and 1.84% in assay [10].

As for `N#Cc1cccc(Nc2ncc(-c3ccccc3)o2)c1`, the inhibition in assay [1] is -1.77%; in assay [2], 2.28%; in [3] it was 5.45%; in assay [4], 5.35%; in assay [5], 3.56%; in assay [6] it was 3.51%. In addition, the inhibition was 3.45% in [7], 1.01% in [8], -0.7% in assay [9] and 2.15% in assay [10].

Turning to `COc1ccc(Nc2ncc(-c3ccccc3)o2)cc1OC`, the inhibition is 3.31% in [1]; 1.21% in assay [2]; 24.1% in assay [3]; -7.7% in [4]; 4.92% in [5]; 0.75% in [6]. Besides, the inhibition in assay [7] was found to be 2.71%; in assay [8], 0.8%; in assay [9] it was 2.81%; in assay [10], 1.21%.

Regarding `COc1cccc(Nc2nccc(-c3cnn4ncccc34)n2)c1`, the inhibition in assay [1] came to 11.4%; in assay [2], 2.91%; in [3], 14%; in [4], 9.52%; in assay [5] it was 21.8%; in assay [6] it was 1.39%. Further, the inhibition was 10.1% in assay [7], 0.35% in assay [8], 4.57% in assay [9] and 4.74% in assay [10].

For `c1ccc(-c2n[nH]cc2-c2ccnc(-c3ccc(OCCn4ccnc4)cc3)c2)nc1`, the inhibition was -0.26% in [1]; -0.32% in [2]; 1.78% in assay [3]; -0.48% in [4]; 0.53% in [5]; 2.69% in assay [6]. Besides, the inhibition in assay [7] is 8.22%; in [8], 0.31%; in assay [9], -1.64%; in [10] it was 1%.

Regarding `O=C(Nc1n[nH]c2nnc(-c3cccnc3)cc12)C1CC1`, the inhibition was 1.65% in assay [1]; 0.58% in [2]; 2.68% in assay [3]; -0.2% in assay [4]; 0.81% in [5]; -0.91% in assay [6]. Further, the inhibition is -0.57% in assay [7], 0.26% in [8], -0.1% in assay [9] and -1.49% in assay [10].

On to `CN(C)CCNC(=O)Nc1ccc(N(C)c2ccnc(Nc3ccc(CS(C)(=O)=O)cc3)n2)cc1`, for which the inhibition in assay [1] is -0.6%; in assay [2] it was 2.78%; in assay [3] it was 9.64%; in assay [4], 3.74%; in assay [5], 10.5%; in assay [6], 4.92%. The inhibition in assay [7] came to 5.13%; in assay [8], 2.45%; in assay [9], 3.65%; in assay [10], 3.68%.

For the molecule `CCS(=O)(=O)c1ccc(OC)c(Nc2ncc(-c3cccc(C(C)=O)c3)o2)c1`, the inhibition in assay [1] is -3.61%; in assay [2] it was 4.6%; in assay [3] it was 35.6%; in assay [4], -2.05%; in assay [5], 15.7%; in assay [6], 4.59%. Moreover, the inhibition in [7] is 18.7%; in assay [8], 2.71%; in assay [9], 8.89%; in [10] it was 2.68%.

As for `COc1c(C(N)=O)cc(-c2ccc(Cl)cc2)cc1-c1ccc(S(N)(=O)=O)cc1`, the inhibition in [1] was -6.03%; in assay [2] it was 1.95%; in [3] it was 3.34%; in assay [4] it was 4.08%; in assay [5], 6.04%; in [6], 3.21%. Further, the inhibition was 4.09% in [7], -1.27% in assay [8], -0.85% in assay [9] and 3.55% in [10].

Take `COc1ccc2ncn(-c3cc(O[C@H](C)c4ccccc4C(F)(F)F)c(C(N)=O)s3)c2c1`: the inhibition is 1.8% in assay [1]; -0.74% in assay [2]; 2.3% in assay [3]; -0.1% in [4]; 1.93% in assay [5]; -0.2% in [6]. Moreover, the inhibition in assay [7] was -0.61%; in assay [8] it was -0.76%; in [9], -0.74%; in assay [10] it was -1.23%.

Consider `O=C(O[C@H]1CN[C@H](C#Cc2cc3ncnc(Nc4ccc5c(ccn5Cc5cc(F)ccc5F)c4)c3s2)C1)N1CCOCC1`, for which the inhibition in assay [1] is -5.54%; in [2], 2.36%; in assay [3], 8.13%; in assay [4] it was 4.47%; in assay [5], 4.96%; in assay [6], 3.43%. The inhibition is 4.9% in assay [7], 0.02% in [8], 2.23% in [9] and 3.21% in assay [10].

Turning to `c1cnn2ncc(-c3ccnc(NCCCN4CCOCC4)n3)c2c1`, the inhibition is -4.37% in [1]; 1.7% in assay [2]; 2.58% in [3]; -0.07% in assay [4]; 2.01% in [5]; 2.34% in [6]. The inhibition in assay [7] is 3.25%; in assay [8], -1.19%; in [9], -2.44%; in assay [10], 5.75%.

The values are drawn from ChEMBL document CHEMBL1961873, “Compounds: GSK PKIS; Assays: Nanosyn kinase panel” (2012).
